Bioassay records from PubChem BioAssay.
14-3-3g Raf: alters human 14-3-3 gamma binding to Raf peptide. FP, 14-3-3gamma / TMR-pS259-Raf peptide binding. inhibition, % at 40 µM. hit rate 0.19% among 160,000; in the data active = inhibition above about 30%
Target sequence (P61981 whole entry, looked up): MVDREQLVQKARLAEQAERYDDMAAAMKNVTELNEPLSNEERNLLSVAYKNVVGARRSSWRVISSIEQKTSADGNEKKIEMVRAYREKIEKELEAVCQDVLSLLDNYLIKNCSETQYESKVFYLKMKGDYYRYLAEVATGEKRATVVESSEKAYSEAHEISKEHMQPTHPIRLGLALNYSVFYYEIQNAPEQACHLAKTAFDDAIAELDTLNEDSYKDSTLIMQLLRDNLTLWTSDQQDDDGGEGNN
Each line names hits and unclear results; the compound was inactive in the other large screens. Only a selection was taken, and hits are over-represented in it overall.

Cn1c(=O)cc2c3c(c(N4CCOCC4)ccc31)C(=O)c1ccccc1-2	14-3-3g Raf 33
Cc1csc(NC(=O)CSc2nc(-c3cccs3)cc(-c3cccs3)c2C#N)n1	none
O=C(O)CCCNc1cc(N2CCN(C3CCCCC3)CC2)c2noc3c2c1C(=O)c1ccccc1-3	none
O=C1c2ccccc2-c2ncnc3cccc1c23	none
Cc1nnc(-c2ccccc2)nn1	14-3-3g Raf 86
Clc1ccc(-c2nc3ncccn3c2Nc2ccc3c(c2)OCO3)cc1	none
Cc1nnc(NC2CCCCC2)n(C)c1=O	none
c1ccc(-c2nnc(-c3ccccc3)o2)cc1	none
Cc1cccc(Cn2c(N3CCCCC3)nc3c2c(=O)[nH]c(=O)n3C)c1	none
O=C(O)c1ccc2c3c(cccc13)C(=O)N(c1ccc(Cl)cc1)C2=O	none
COc1cc2c(cc1NC(=O)Cc1ccccc1)oc1ccccc12	none
Cc1cccc(Oc2cc([N+](=O)[O-])cc3c2C(=O)Nc2ccccc2O3)c1	none
CC(Nc1nc(-c2cccs2)cc(C(F)(F)F)n1)c1ccccc1 (centres undefined)	none
CCOC(=O)N1CCC(NC(=O)CSCc2nc(-c3ccc(OC)c(OC)c3)oc2C)CC1	14-3-3g Raf 60.7
COc1ccc(Br)cc1C(=O)Nc1cccc(NC(=O)c2cccc(Cl)c2)c1	none
CC(=O)c1ccc(N(C(C)=O)S(=O)(=O)c2ccc(Cl)cc2)cc1	none
CN(C(=O)c1ccc2c(c1)C(=O)c1ccccc1-2)c1ccc([N+](=O)[O-])cc1	none
CCN(CC)c1ccc2cc(C(=O)Nc3ccc(C)cc3)c(=O)oc2c1	none
COc1cc(NCCCC(C)N)c2ncccc2c1 (centres undefined)	14-3-3g Raf 69.8
Cc1cc([N+](=O)[O-])ccc1NC(=O)c1ccc(F)cc1	none
Cc1c(C)c2cc(Cl)c(O)c(CN3CCN(C)CC3)c2oc1=O	none
O=C(Oc1cccc(N2C(=O)C3C4CCC(C4)C3C2=O)c1)c1ccc(Br)cc1 (centres undefined)	none
CCCn1c(=S)[nH]c2c(sc3ccccc32)c1=O	none
COc1ccc(Nc2c3c4c(c(Br)ccc4n(C)c2=O)C(=O)c2ccccc2-3)cc1	none
CCOC(=O)c1c(NC(=O)COc2ccc(F)cc2)sc2c1CCC(CC)C2 (centres undefined)	none
COc1ccc(/C(O)=C2\C(=O)C(=O)N(CCCn3ccnc3)C2c2ccccc2F)cc1 (centres undefined)	14-3-3g Raf 36.7
O=C(O)CCCCCN1C(=O)c2cccc3c(N4CCCCC4)ccc(c23)C1=O	none
O=C(NCCCN1CCOCC1)c1ccc2nc(-c3cccs3)c(-c3cccs3)nc2c1	none
O=C(O)C1Cc2c([nH]c3ccccc23)C(c2ccccc2[N+](=O)[O-])N1 (centres undefined)	14-3-3g Raf 53
Cc1ccc(CNC(=O)c2ccc(N(C)S(=O)(=O)c3ccccc3)cc2)cc1	14-3-3g Raf 53
CCOc1ccc(N(CC)C(=O)c2cc3cc4ccc(OC)cc4nc3o2)cc1	none
CCN1CCN(Cc2c(O)c(Cl)cc3c(C)cc(=O)oc23)CC1	none
CCN(CC)c1cc(C)c2cc(NC(=O)Cc3cccc(OC)c3)ccc2n1	none
Cn1c(=O)c(C(=O)NCCO)c(O)c2ccccc21	none
O=c1c(-c2ccc3c(c2)OCCO3)coc2c(CN3CCOCC3)c(O)ccc12	none
O=C1c2ccccc2-c2onc3ccc(Nc4ccccc4)c1c23	none
O=C(O)CCCN1C(=O)c2cccc3c(O)ccc(c23)C1=O	14-3-3g Raf 138
COc1cccc(CNc2cccc3cccnc23)c1O	none
CCSc1c(C(N)=O)ccc2c1C(=O)c1ccccc1C2=O	none
COCCCNC(=O)Cn1ccc2ccccc2c1=O	none
CCc1ccccc1N(CC)C(=O)c1cc2cc3ccc(OC)cc3nc2o1	14-3-3g Raf 177
COc1ccc(N2C(=O)CC(Nc3ccc(CCO)cc3)C2=O)cc1 (centres undefined)	none
COc1ccc(OC)c(S(=O)(=O)Nc2ccc(C(C)=O)cc2)c1	none
CC(=O)OCCNc1cc(N2CCN(C)CC2)c2noc3c2c1C(=O)c1ccccc1-3	none
Cc1cc2c(=O)n(CC(=O)Nc3ccc(Cl)cn3)cnc2s1	none
CCOc1ccccc1N(C)C(=O)C1CC(=O)N(c2ccc(OC)cc2)C1c1ccc(OC)cc1 (centres undefined)	none
CC(C)c1ccc(-c2csc(NC(=O)c3ccc(S(=O)(=O)N4CCCCC4)cc3)n2)cc1	none
CC(=O)N1c2ccc(S(=O)(=O)CCC(=O)Nc3ccc(Br)cc3C)cc2CC1C (centres undefined)	none
COC(=O)C1=C(C)N(C)C(C)=C(C(=O)OC)C1c1ccc(C(F)(F)F)cc1	none
CCC(=O)Nc1cccc(-c2cn3cccc(C)c3n2)c1	14-3-3g Raf 31
CCN(CC)c1ccc(CNc2ccc(Br)cn2)cc1	none
Cc1cccn2cc(-c3cccc(NC(=O)CC(C)C)c3)nc12	none
Clc1ccc(C2CC(c3ccc(I)cc3)Nc3ncnn32)cc1 (centres undefined)	none
C=Cc1c(C)c2cc3[nH]c(cc4nc(cc5nc(cc1[nH]2)C(C)=C5CCC(=O)O)C(CCC(=O)O)=C4C)c(C)c3C=C	14-3-3g Raf active
Cc1ccc(-n2cnc3cc(N=Cc4ccc(Br)cc4)ccc32)cc1	none
CCc1cccc(NC(=O)C2c3ccccc3C(=O)N3CCc4cc(OC)c(OC)cc4C23)c1 (centres undefined)	none
CC(C)c1ccc(NS(=O)(=O)c2ccc3[nH]cc(C(=O)NCc4ccccc4Cl)c(=O)c3c2)cc1	none
O=C(c1ccc(SCc2ccncc2)c([N+](=O)[O-])c1)N1CCCCCC1	none
COc1ccc(C(=O)Nc2nc3c(C)cccc3s2)cc1	none
COc1ccc(C2C(C(=O)c3cccs3)=C(O)C(=O)N2c2nnc(C)s2)cc1OC (centres undefined)	none
N#CC1=C(N)OC2=C(C(=O)CCC2)[C@]12C(=O)N(CC(N)=O)c1ccccc12	none
Cc1ccccc1CNC(=O)c1ccc(N(C)S(=O)(=O)c2ccccc2)cc1	none
CCN(CC)Cc1c(O)c(Cl)cc2c(C)cc(=O)oc12	14-3-3g Raf 63.4
CC(=O)N1c2c(cc(Br)cc2S(=O)(=O)Nc2ccc(C)c(C)c2)CC1C (centres undefined)	none
N#Cc1cc(-c2ccccc2C(F)(F)F)no1	none
Cc1ccc(Nc2ccc3c4c(cc(=O)n3C)-c3ccccc3C(=O)c24)cc1	none
CC(C)CNc1cc(C(C)C)c(C#N)c2nc3ccccc3n12	none
CCOC(=O)c1c(N=Cc2c(O)c([N+](=O)[O-])cc3oc4c(c23)CCCC4)sc(C)c1C	none
CCn1cc(C(=O)Nc2ccc(S(=O)(=O)NC(=O)c3ccccc3)cc2)c(=O)c2ccc(C)nc21	none
CC(=O)N(C)c1ccc(N2CCOCC2)c2c1C(=O)c1ccccc1C2=O	none
COc1ccc2cc3cc(C(=O)NC(C)CCc4ccccc4)oc3nc2c1 (centres undefined)	14-3-3g Raf 145
CC(=O)Nc1ccc(N=Cc2c(O)c(C(=O)Nc3ccccc3)cc3ccccc23)cc1	14-3-3g Raf 174.3
COc1ccccc1N=Cc1c(O)c(C(=O)Nc2ccccc2OC)cc2ccccc12	14-3-3g Raf 78.4
O=C1c2cccc3c(Nc4ccccc4)ccc(c23)C(=O)N1c1ccccc1	none
COc1cc(C2C3=C(CC(C)(C)CC3=O)OC3=C2C(=O)CC(C)(C)C3)cc(OC)c1OC	none
COc1ccccc1-c1coc2c(CN3CCOCC3)c(O)ccc2c1=O	14-3-3g Raf 30.3
CC(=O)Nc1ccc(NC2=CC(=NS(=O)(=O)c3cccs3)c3ccccc3C2=O)cc1	none
COc1ccccc1C1/C(=C(\O)c2ccc(Cl)cc2)C(=O)C(=O)N1CCCn1ccnc1 (centres undefined)	none
CCCCCCCNc1c2c3c(cccc3n(C)c1=O)C(=O)c1ccccc1-2	none
Cc1cc(=O)oc2c(CN(CC(C)C)CC(C)C)c(O)ccc12	none
Brc1ccc(C=Nc2nc3c(s2)CCCC3)cc1	none
Cc1ccc(Cn2c(=S)[nH]c3cc4ccccc4cc3c2=O)o1	none
CCCCC1(C(=O)OCC)CC(CN2CCOCC2)OC1=O (centres undefined)	14-3-3g Raf 54
